From the supplement of paper PMC10849652
About 7,900 targets were measured; listed, in parts, are those with a hit and a random draw of the rest. About 0.6% of all pairs of compound and target were hits.

Assays:
Assay in all cases: log2 fold change, soluble protein after heating vs DMSO (PISA); higher = thermal stabilisation; K562 cells, 10 uM, 30 min; active = over 0.2 and 3.5 SD of the protein, either way, in both replicates (recomputed)
[1] = compound: CS(=O)(=O)c1ccc(-c2cnc(N)c(C(=O)Nc3ccccc3)n2)cc1
Outline: (§1)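 Aliquots of K562 cells (2×10^6 cells/mL) treated with 10 μM compound for 30 min were heated for 3 min over 48°C-58°C. After pooling and extraction in PBS with 0.5% NP-40 at 4°C, soluble protein from a 21,000xg, 90 min spin was quantified by TMTpro 16plex LC-MS/MS with channel sums equalised. Thermal stability is expressed against control samples, from duplicates, as a log2 fold change.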

crizotinib = compound: C[C@@H](Oc1cc(-c2cnn(C3CCNCC3)c2)cnc1N)c1c(Cl)ccc(F)c1Cl [crizotinib]
Outline: as §1

[2] = compound: C[C@@H]1COCCN1C2=NC(=NC(=C2)C3(CC3)S(=O)(=O)C)C4=C5C=CNC5=CC=C4
Outline: as §1

[3] = compound: C[C@H](C1=CC=C(C=C1)C(=O)NC2=C3C=CNC3=NC=C2)N
Outline: as §1

duvelisib = compound: C[C@H](Nc1ncnc2nc[nH]c12)c1cc2cccc(Cl)c2c(=O)n1-c1ccccc1 [duvelisib]
Outline: as §1

gandotinib = compound: Cc1cc(Nc2cc(CN3CCOCC3)c3nc(C)c(Cc4ccc(Cl)cc4F)n3n2)n[nH]1 [gandotinib]
Outline: as §1

tozasertib = compound: Cc1cc(Nc2cc(N3CCN(C)CC3)nc(Sc3ccc(NC(=O)C4CC4)cc3)n2)n[nH]1 [tozasertib]
Outline: as §1

[4] = compound: Cc1cc(SCc2sc(-c3ccc(C(F)(F)F)cc3)nc2C)ccc1OCC(=O)O
Outline: as §1

doramapimod = compound: Cc1ccc(-n2nc(C(C)(C)C)cc2NC(=O)Nc2ccc(OCCN3CCOCC3)c3ccccc23)cc1 [doramapimod]
Outline: as §1

ispinesib = compound: Cc1ccc(C(=O)N(CCCN)[C@@H](c2nc3cc(Cl)ccc3c(=O)n2Cc2ccccc2)C(C)C)cc1 [ispinesib]
Outline: as §1

bafetinib = compound: Cc1ccc(NC(=O)c2ccc(CN3CC[C@H](N(C)C)C3)c(C(F)(F)F)c2)cc1Nc1nccc(-c2cncnc2)n1 [bafetinib]
Outline: as §1

[5] = compound: Cc1cccc(CC(=O)N2CCc3c2ccc(-c2cn(C)c4ncnc(N)c24)c3F)n1
Outline: as §1

nilotinib = compound: Cc1cn(-c2cc(NC(=O)c3ccc(C)c(Nc4nccc(-c5cccnc5)n4)c3)cc(C(F)(F)F)c2)cn1 [nilotinib]
Outline: as §1

[6] = compound: Cc1nc(Nc2n[nH]c3c2CN(C(=O)N[C@H](CN(C)C)c2ccccc2)C3(C)C)c2sccc2n1
Outline: as §1

dasatinib = compound: Cc1nc(Nc2ncc(C(=O)Nc3c(C)cccc3Cl)s2)cc(N2CCN(CCO)CC2)n1 [dasatinib]
Outline: as §1

[7] = compound: Cc1ncc(-c2ccnc(Nc3ccc(S(C)(=O)=O)cc3)n2)n1C(C)C
Outline: as §1

[8] = compound: Cn1cc(-c2ccc3c(c2)CCN3C(=O)Cc2cccc(C(F)(F)F)c2)c2c(N)ncnc21
Outline: as §1

[9] = compound: Cn1cc(-c2ccc3nnc(C(F)(F)c4ccc5ncccc5c4)n3n2)cn1
Outline: as §1

tipifarnib = compound: Cn1cncc1[C@@](N)(c1ccc(Cl)cc1)c1ccc2c(c1)c(-c1cccc(Cl)c1)cc(=O)n2C [tipifarnib]
Outline: as §1

mubritinib = compound: FC(F)(F)c1ccc(/C=C/c2nc(COc3ccc(CCCCn4ccnn4)cc3)co2)cc1 [mubritinib]
Outline: as §1

Measured: log2 fold change

XRCC6 (UniProt P12956)
Sequence of UniProt P12956 (P12956 whole entry, looked up): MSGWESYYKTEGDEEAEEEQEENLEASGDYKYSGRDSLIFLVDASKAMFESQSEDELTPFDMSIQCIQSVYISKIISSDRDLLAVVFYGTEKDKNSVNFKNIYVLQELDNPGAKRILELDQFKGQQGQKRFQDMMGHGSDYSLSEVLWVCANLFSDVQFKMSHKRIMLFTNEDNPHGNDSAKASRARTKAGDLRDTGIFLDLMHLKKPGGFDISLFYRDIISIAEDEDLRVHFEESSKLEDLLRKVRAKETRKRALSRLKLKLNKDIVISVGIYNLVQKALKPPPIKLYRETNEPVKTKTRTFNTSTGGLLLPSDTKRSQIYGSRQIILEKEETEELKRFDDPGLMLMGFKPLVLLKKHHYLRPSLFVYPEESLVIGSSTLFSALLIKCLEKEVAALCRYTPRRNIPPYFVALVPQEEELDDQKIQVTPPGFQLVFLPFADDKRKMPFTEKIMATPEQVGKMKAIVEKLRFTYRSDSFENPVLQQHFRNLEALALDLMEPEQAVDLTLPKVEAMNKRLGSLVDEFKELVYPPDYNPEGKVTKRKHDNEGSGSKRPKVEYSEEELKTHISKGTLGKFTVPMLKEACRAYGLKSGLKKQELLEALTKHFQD
inactive: [1] 0.013 | crizotinib -0.064 | [2] 0.088 | [3] -0.042 | duvelisib 0.016 | gandotinib -0.149 | tozasertib 0.075 | [4] 0.091 | doramapimod -0.05 | ispinesib -0.039 | bafetinib -0.003 | [5] 0.032 | nilotinib -0.067 | [6] -0.248 | dasatinib -0.147 | [7] -0.07 | [8] -0.01 | [9] 0.018 | tipifarnib -0.104 | mubritinib 0.043

WDR37 isoform 2 (UniProt Q9Y2I8)
Sequence of UniProt Q9Y2I8 (Q9Y2I8 whole entry, looked up): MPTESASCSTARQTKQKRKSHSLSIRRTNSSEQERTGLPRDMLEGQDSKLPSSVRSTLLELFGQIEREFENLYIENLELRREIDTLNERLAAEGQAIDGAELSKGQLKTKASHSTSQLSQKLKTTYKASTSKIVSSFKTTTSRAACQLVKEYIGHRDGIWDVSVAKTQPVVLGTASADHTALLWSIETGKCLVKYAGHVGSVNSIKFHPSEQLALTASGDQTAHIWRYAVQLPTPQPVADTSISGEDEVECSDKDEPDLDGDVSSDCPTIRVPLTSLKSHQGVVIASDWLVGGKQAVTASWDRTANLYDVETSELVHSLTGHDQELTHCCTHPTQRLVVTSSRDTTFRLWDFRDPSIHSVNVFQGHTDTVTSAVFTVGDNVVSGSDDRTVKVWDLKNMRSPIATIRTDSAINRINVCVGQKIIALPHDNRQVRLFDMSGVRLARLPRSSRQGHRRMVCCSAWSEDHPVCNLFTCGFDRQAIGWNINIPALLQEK
inactive: [1] 0.026 | crizotinib 0 | [2] 0.041 | [3] 0.11 | duvelisib -0.113 | gandotinib 0.069 | tozasertib 0.055 | [4] 0.15 | doramapimod 0.02 | ispinesib 0.055 | bafetinib 0.039 | [5] -0.093 | nilotinib -0.073 | [6] 0.039 | dasatinib 0.005 | [7] -0.05 | [8] -0.024 | [9] 0.017 | tipifarnib 0.083 | mubritinib -0.021

VPS18 (UniProt Q9P253)
Sequence of UniProt Q9P253 (Q9P253 whole entry, looked up): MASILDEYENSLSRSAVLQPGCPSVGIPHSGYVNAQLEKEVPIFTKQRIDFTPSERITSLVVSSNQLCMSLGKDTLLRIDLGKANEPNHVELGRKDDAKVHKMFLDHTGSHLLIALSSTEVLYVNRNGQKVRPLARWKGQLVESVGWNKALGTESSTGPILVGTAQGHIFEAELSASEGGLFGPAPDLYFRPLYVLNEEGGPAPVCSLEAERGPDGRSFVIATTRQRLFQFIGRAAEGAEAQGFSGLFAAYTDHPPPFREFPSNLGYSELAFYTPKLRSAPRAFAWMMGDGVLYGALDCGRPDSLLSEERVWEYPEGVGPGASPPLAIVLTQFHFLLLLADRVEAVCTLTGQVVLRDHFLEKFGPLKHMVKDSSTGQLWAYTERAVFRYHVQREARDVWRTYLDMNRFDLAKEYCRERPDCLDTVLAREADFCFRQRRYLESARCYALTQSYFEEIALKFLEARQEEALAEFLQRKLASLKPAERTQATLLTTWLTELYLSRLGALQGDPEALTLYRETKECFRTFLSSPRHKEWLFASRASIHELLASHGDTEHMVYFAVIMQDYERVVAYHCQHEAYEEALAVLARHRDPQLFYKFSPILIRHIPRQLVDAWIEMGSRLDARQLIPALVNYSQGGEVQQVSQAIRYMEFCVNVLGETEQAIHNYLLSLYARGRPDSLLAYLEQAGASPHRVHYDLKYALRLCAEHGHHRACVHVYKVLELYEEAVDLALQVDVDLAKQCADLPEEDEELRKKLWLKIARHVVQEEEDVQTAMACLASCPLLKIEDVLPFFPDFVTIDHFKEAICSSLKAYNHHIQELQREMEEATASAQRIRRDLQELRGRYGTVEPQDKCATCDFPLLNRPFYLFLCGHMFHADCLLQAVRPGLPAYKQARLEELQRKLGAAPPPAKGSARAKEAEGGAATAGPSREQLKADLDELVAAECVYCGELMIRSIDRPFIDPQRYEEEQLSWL
inactive: [1] -0.008 | crizotinib -0.21 | [2] -0.013 | [3] 0.05 | duvelisib -0.035 | gandotinib -0.041 | tozasertib 0.009 | [4] 0.063 | doramapimod -0.014 | ispinesib -0.203 | bafetinib -0.097 | [5] 0.059 | nilotinib -0.052 | [6] -0.069 | dasatinib -0.194 | [7] -0.022 | [8] 0.086 | [9] 0.089 | tipifarnib -0.047 | mubritinib 0.088

TRIM28 (UniProt Q13263)
inactive: [1] -0.001 | crizotinib 0.046 | [2] 0.048 | [3] -0.068 | duvelisib 0.027 | gandotinib -0.033 | tozasertib 0.13 | [4] 0.039 | doramapimod -0.036 | ispinesib -0.007 | bafetinib 0.005 | [5] 0.011 | nilotinib -0.013 | [6] -0.035 | dasatinib -0.014 | [7] 0.013 | [8] -0.02 | [9] 0.004 | tipifarnib -0.035 | mubritinib 0.009

USP25 isoform 3 (UniProt Q9UHP3)
inactive: [1] 0.042 | crizotinib -0.003 | [2] -0.017 | [3] -0.062 | duvelisib 0.05 | gandotinib -0.024 | tozasertib 0.036 | [4] 0.021 | doramapimod 0.007 | ispinesib -0.025 | bafetinib -0.043 | [5] 0.029 | nilotinib -0.021 | [6] -0.017 | dasatinib -0.048 | [7] 0.018 | [8] -0.038 | [9] 0.009 | tipifarnib -0.024 | mubritinib 0.023

TOMM20 (UniProt Q15388)
Sequence of UniProt Q15388 (Q15388 whole entry, looked up): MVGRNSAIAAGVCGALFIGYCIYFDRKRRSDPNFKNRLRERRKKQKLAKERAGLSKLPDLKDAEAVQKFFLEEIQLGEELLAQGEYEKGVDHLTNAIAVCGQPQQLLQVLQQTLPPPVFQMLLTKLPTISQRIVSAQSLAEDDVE
inactive: [1] -0.068 | crizotinib -0.019 | [2] 0.058 | [3] -0.06 | duvelisib 0.016 | gandotinib 0.116 | tozasertib -0.042 | [4] -0.062 | doramapimod -0.025 | bafetinib -0.194 | [5] -0.035 | nilotinib -0.002 | [6] -0.031 | dasatinib 0.039 | [7] 0.01 | [8] 0.003 | [9] 0.006 | tipifarnib -0.095 | mubritinib 0.017
active: ispinesib -0.358

TRMT10A (UniProt Q8TBZ6)
inactive: [1] 0.012 | crizotinib 0.01 | [2] 0.093 | [3] -0.072 | duvelisib 0.053 | gandotinib 0 | tozasertib -0.031 | [4] 0.016 | doramapimod -0.023 | ispinesib 0.028 | bafetinib 0.006 | [5] -0.022 | nilotinib 0.005 | [6] -0.018 | dasatinib -0.059 | [7] -0.002 | [8] 0.104 | [9] 0.008 | tipifarnib -0.022 | mubritinib 0.05

WDR61 (UniProt Q9GZS3)
inactive: [1] 0.043 | crizotinib -0.044 | [2] 0.071 | [3] -0.056 | duvelisib 0.059 | gandotinib -0.099 | tozasertib -0.072 | [4] -0.017 | doramapimod -0.004 | ispinesib -0.028 | bafetinib -0.01 | [5] -0.033 | nilotinib -0.018 | [6] 0.029 | dasatinib 0.007 | [7] -0.075 | [8] 0.023 | [9] 0.012 | tipifarnib -0.01 | mubritinib 0.075

USP15 (UniProt Q9Y4E8)
inactive: [1] 0.04 | crizotinib -0.041 | [2] 0.05 | [3] -0.009 | duvelisib 0.01 | gandotinib -0.043 | tozasertib 0.056 | [4] 0.063 | doramapimod -0.045 | ispinesib -0.036 | bafetinib -0.01 | [5] 0.047 | nilotinib -0.064 | [6] -0.082 | dasatinib -0.099 | [7] 0.005 | [8] 0.021 | [9] 0.044 | tipifarnib -0.081 | mubritinib 0.023

TP53BP1 isoform 2 (UniProt Q12888)
Sequence of UniProt Q12888 (Q12888 whole entry, looked up): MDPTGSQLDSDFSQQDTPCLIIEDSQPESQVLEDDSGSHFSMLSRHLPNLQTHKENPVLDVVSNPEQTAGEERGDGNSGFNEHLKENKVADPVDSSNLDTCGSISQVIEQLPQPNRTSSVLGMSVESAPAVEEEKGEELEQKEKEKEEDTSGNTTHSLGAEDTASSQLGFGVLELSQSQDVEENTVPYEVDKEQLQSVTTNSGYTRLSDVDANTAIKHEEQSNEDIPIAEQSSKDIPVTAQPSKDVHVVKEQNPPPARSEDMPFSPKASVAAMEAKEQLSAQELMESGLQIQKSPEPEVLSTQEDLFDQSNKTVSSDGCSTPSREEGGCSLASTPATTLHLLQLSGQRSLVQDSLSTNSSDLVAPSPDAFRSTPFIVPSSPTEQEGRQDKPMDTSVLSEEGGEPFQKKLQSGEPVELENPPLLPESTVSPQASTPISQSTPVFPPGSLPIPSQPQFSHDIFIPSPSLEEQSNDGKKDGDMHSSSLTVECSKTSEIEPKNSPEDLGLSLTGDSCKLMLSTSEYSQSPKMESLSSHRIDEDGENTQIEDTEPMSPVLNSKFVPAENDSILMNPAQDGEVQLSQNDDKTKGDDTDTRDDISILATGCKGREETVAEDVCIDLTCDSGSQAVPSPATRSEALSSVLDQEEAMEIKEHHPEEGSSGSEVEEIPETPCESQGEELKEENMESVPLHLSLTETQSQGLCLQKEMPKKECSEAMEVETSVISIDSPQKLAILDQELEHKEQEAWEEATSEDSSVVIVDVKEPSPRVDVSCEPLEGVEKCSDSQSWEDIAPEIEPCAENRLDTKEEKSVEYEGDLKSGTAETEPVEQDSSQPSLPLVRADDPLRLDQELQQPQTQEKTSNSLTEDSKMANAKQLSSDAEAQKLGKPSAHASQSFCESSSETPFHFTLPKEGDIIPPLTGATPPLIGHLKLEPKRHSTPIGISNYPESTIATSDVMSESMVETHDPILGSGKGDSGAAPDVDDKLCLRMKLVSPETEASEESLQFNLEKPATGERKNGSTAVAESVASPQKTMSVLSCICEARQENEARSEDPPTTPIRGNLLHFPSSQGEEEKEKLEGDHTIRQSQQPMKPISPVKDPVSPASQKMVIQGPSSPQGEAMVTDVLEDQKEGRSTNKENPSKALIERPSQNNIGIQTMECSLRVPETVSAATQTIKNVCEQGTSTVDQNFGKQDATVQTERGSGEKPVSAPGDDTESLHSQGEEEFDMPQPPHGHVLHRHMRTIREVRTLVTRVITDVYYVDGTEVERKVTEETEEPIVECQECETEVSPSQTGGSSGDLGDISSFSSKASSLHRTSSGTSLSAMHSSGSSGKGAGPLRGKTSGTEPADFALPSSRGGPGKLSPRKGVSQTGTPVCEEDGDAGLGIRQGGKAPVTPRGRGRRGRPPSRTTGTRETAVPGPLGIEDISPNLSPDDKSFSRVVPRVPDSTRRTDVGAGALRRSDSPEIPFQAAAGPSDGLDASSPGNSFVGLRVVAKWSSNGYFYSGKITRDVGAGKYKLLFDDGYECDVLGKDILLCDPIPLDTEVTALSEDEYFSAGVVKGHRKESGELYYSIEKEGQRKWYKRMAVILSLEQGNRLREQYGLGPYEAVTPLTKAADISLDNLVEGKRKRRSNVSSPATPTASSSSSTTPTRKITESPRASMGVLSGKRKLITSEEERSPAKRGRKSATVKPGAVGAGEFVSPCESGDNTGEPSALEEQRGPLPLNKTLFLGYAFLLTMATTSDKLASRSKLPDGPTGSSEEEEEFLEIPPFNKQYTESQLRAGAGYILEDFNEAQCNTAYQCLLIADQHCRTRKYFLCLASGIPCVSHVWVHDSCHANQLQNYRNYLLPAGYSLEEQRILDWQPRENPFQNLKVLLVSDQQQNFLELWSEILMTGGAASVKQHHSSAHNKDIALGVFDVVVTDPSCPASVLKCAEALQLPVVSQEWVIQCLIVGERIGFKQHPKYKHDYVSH
inactive: [1] 0.025 | crizotinib 0.076 | [2] -0.001 | [3] 0.018 | duvelisib -0.025 | gandotinib -0.053 | tozasertib 0.205 | [4] 0.066 | doramapimod 0.036 | ispinesib 0.002 | bafetinib 0.004 | [5] 0.008 | nilotinib -0.001 | [6] -0.011 | dasatinib -0.009 | [7] -0.027 | [8] -0.064 | [9] -0.014 | tipifarnib 0.016 | mubritinib -0.002

TXNIP (UniProt Q9H3M7)
inactive: [1] 0.05 | crizotinib -0.36 | [2] -0.103 | [3] -0.188 | duvelisib 0.03 | gandotinib -0.068 | tozasertib -0.06 | [4] 0.01 | doramapimod 0.113 | ispinesib -0.087 | bafetinib 0.03 | [5] -0.072 | nilotinib 0.018 | [6] 0.185 | dasatinib 0.005 | [7] -0.264 | [8] 0.105 | [9] -0.105 | tipifarnib 0.199 | mubritinib -0.264

UBE3D (UniProt Q7Z6J8)
inactive: [1] 0.002 | crizotinib 0.053 | [2] 0.128 | [3] -0.067 | duvelisib 0.016 | gandotinib -0.147 | tozasertib 0.076 | [4] -0.052 | doramapimod -0.01 | ispinesib -0.024 | bafetinib -0.036 | [5] -0.047 | nilotinib 0.043 | [6] -0.001 | dasatinib -0.071 | [7] 0.037 | [8] 0.003 | [9] 0.013 | tipifarnib -0.049 | mubritinib 0.009

USP48 isoform 8 (UniProt Q86UV5)
inactive: [1] 0.03 | crizotinib -0.036 | [2] 0.066 | [3] -0.133 | duvelisib 0.088 | gandotinib -0.197 | tozasertib 0.334 | [4] 0.212 | doramapimod -0.1 | ispinesib -0.07 | bafetinib 0.005 | [5] -0.089 | nilotinib -0.097 | [6] -0.362 | dasatinib -0.139 | [7] -0.073 | [8] -0.041 | [9] 0.097 | tipifarnib -0.11 | mubritinib -0.021

TMEM87B (UniProt Q96K49)
Sequence of UniProt Q96K49 (Q96K49 whole entry, looked up): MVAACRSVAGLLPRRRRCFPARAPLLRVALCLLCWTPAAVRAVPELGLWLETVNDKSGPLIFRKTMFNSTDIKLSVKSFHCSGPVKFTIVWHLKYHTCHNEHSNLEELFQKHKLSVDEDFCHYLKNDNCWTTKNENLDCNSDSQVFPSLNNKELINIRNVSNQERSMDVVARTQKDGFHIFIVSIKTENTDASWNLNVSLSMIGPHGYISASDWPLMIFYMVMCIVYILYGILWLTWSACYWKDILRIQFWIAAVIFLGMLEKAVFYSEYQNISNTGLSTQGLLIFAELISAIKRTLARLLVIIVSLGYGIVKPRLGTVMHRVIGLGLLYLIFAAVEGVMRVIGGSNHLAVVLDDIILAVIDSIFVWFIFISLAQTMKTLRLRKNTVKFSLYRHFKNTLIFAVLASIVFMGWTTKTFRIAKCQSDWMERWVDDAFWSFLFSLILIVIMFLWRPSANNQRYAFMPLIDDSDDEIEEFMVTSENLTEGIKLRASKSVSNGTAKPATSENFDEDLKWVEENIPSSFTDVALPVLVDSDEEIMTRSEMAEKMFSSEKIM
inactive: [1] 0.01 | crizotinib -0.323 | [2] -0.063 | [3] -0.033 | duvelisib 0.101 | gandotinib -0.11 | tozasertib 0.07 | [4] 0.071 | doramapimod -0.059 | bafetinib -0.138 | [5] 0.015 | nilotinib 0.037 | [6] -0.072 | dasatinib 0.002 | [7] 0.05 | [8] -0.077 | [9] -0.08 | tipifarnib 0.069 | mubritinib 0.006
active: ispinesib -0.406

TMEM192 (UniProt Q8IY95)
Sequence of UniProt Q8IY95 (Q8IY95 whole entry, looked up): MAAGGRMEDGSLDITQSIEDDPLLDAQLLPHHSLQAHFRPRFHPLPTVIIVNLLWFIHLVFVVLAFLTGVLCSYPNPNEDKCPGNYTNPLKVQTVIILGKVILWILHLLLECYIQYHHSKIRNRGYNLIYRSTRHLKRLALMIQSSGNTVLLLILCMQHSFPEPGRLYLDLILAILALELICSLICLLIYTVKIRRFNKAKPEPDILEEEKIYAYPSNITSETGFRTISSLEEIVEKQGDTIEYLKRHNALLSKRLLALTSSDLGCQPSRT
inactive: [1] 0.074 | [2] 0.043 | [3] 0.04 | duvelisib 0.026 | gandotinib 0.059 | tozasertib -0.008 | [4] -0.022 | doramapimod 0.024 | bafetinib -0.148 | [5] -0.083 | nilotinib 0.019 | [6] -0.002 | dasatinib 0.109 | [7] -0.042 | [8] -0.034 | [9] -0.051 | tipifarnib 0.051 | mubritinib -0.032
active: crizotinib -0.45 | ispinesib -0.318

VWA8 (UniProt A3KMH1)
inactive: [1] 0.01 | crizotinib -0.058 | [2] 0.093 | [3] 0.025 | duvelisib 0.066 | gandotinib -0.038 | tozasertib -0.038 | [4] 0.094 | doramapimod -0.041 | ispinesib -0.221 | bafetinib -0.113 | [5] -0.001 | nilotinib -0.099 | [6] -0.018 | dasatinib -0.158 | [7] -0.016 | [8] -0.057 | [9] 0.067 | tipifarnib 0.036
active: mubritinib -0.255
